Only some compounds are listed: those with a hit (about 2.7% of all), similar ones and a draw of the others.
S2 tox: cell viability loss in ATXN counter-screen; AID 651635; S2 cells (HEK-293 line with an ATXN2-luciferase reporter) viability, CellTiter-Fluor protease fluorescence, 24 h; 400,000 compounds, 0.49% hits; Potency, µM (top dose mostly 56.7 µM), most hits filed as cytotoxic; note: nearly all actives have a fitted effect of over 40% in size
ALOX12 inh: inhibitors of human 12S-lipoxygenase ALOX12. Potency, µM (doses to about 108 µM), for the others: at the top dose activity change, negative = inhibition, usual class: inhibitors. P18054. 580,000 compounds, 1.1% hits. AID 1671190. purified 12hLO, xylenol orange hydroperoxide absorbance; note: % is set by controls: 0 for no effect and ±100 for the full control effect
Target sequence (P18054 whole entry, looked up): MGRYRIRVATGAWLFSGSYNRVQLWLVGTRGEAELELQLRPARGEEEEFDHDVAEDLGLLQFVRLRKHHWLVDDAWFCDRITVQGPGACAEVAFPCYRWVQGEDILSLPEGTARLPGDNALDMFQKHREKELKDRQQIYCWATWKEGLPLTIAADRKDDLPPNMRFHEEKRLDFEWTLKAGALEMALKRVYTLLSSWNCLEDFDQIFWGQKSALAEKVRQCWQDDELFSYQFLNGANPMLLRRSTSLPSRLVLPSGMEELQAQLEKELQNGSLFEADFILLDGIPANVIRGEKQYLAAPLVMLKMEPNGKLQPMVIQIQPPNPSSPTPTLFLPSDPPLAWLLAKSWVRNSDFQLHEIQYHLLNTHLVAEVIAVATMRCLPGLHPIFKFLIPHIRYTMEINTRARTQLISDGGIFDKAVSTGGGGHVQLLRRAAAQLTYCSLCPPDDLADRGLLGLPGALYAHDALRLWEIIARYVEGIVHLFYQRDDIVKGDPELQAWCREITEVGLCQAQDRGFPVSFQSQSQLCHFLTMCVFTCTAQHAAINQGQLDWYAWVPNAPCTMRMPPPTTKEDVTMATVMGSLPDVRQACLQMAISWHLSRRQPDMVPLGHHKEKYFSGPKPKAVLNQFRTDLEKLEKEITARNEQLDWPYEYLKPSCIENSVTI
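Hydroperoxide product was detected by ferrous iron/xylenol orange as the 573 to 405 nm absorbance ratio. Arachidonic acid at 40 uM (final) was turned over for 30 min at room temperature by 150 nM human 12hLO, pH 7.0 Hepes buffer, after 15 min compound preincubation.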
TGFb inhibitor: TGF-b pathway inhibition; HepG2 CAGA-GFP TGF-b/SMAD3 reporter, GFP fluorescence, 18 h; TGF-beta stimulated, 500 pg/mL final; Potency, µM (titrated, usually from 46.1 µM), for the others: at the top dose activity, negative = inhibition, usual class: inhibitors; 410,000 compounds, 1.2% hits; AID 588855; note: % is set by controls: 0 for no effect and ±100 for the full control effect; nearly all actives have a fitted effect of over 65% in size
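Inhibition was scored as loss of TGF-beta-induced (500 pg/mL final, 18 hours, 37 degrees C) GFP in HEPG2 cells carrying a CAGA-GFP reporter, in DMEM with 1% FBS. Well GFP was summed per cell; Activity was normalised to unstimulated and stimulated DMSO wells, then concentration-response fitting.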
HepG2 tox: counter-screen for TGF-b inhibitors: cytotoxicity in HepG2 cells; AID 588856; Potency, µM (highest dose often 46.1 µM), for the others: at the top dose activity change, negative = cytotoxicity, most hits filed as cytotoxic; 410,000 compounds, 0.76% hits; HepG2 CAGA-GFP viability, ATP luminescence, 18 h
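HepG2 CAGA-GFP cells (1000/well, DMEM with 1% FBS) received compound, then TGF-beta at 500 pg/mL final, and were incubated 18 hours at 37 degrees C. Viability was read by CellTiter-Glo luminescence. Media-only wells were set as complete cell-killing and DMSO as no toxicity.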
ATXN2 expr inh: ATXN2 expression inhibition. Potency, µM (doses to about 57 µM), inactives show top-dose activity change, negative = inhibition, usual class: inhibitors. HEK-293 ATXN2-luciferase reporter, luminescence, 24 h. 360,000 compounds, 0.72% hits; note: % is set by controls: 0 for no effect and ±100 for the full control effect; nearly all actives have a fitted effect of over 55% in size
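ATXN2-luciferase reporter cells (luciferase flanked by upstream and downstream ATXN2 gene portions) were treated 24 h at 37 °C with compounds at up to 57 uM. SteadyGlo luminescence gave expression; GF-AFC fluorescence gave viability.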
Active calls of the source: *; i = inactive; u = inconclusive; x = no result given; ! = a repeat was not active; [ ] = remark or other dose. Calls come from the whole dose curve; as a rule, active = well fitted curve in the direction sought with a large enough effect; inconclusive = small, poorly fitted or top-dose-only effect, or another doubt; inactive = no such curve, though single readings can be large; an effect the other way counts as inactive or inconclusive. Potency is the fitted concentration of half-maximal effect.

SMILES | S2 tox | ALOX12 inh | TGFb inhibitor | HepG2 tox | ATXN2 expr inh
CCCCCCCCCC[n+]1cc(Br)cc(Br)c1 | x | x | u | 22µM* | x
NC(c1ccccc1)c1csc(NC(=O)Nc2cccc(Cl)c2)n1 (stereo not given) | u | -22% | u | -99% | u
Cc1ccc(-c2csc(N3CCN(CCCn4c(C(F)(F)F)nc5ccccc54)CC3)n2)cc1 | u | 9% | u | -24% | -26%
Cc1nn(-c2cccc(Br)c2)c(C)c1[C@@H]1C=C[C@@H](NS(C)(=O)=O)C1 | x | 11µM* | x | x | x
C[n+]1ccc(/C=C/c2ccc(F)cc2)c2ccccc21 | x | x | -2% | -42% | x
O=C(NCCc1c[nH]c2ccccc12)c1cc(F)ccc1F | x | -22% | x | x | x
O=C(/C=C/c1ccc(F)cc1)NC(=S)NNC(=O)c1cnccn1 | u | 0% | 17% | 1% | u
C=CCOC(=O)C1=C(C)NC(C)=C(C(=O)OCC=C)C1/C=C/c1ccccc1 | i | 4% | u | 13µM* | -19%
C[C@H](CO)N1C[C@H](C)[C@@H](CN(C)Cc2ccc(-c3ccccc3)cc2)Oc2c(NS(=O)(=O)c3ccccc3)cccc2C1=O | u | 0% | u | -23% | 0%
O=C(CP(=O)(c1ccccc1)c1ccccc1)N/N=C/c1cc(Br)cc(Br)c1O | i | -2% | -18% | -45% | 10µM*
CCN1C/C(=C/c2ccc(N3CCOCC3)cc2)C(=O)/C(=C/c2ccc(N3CCOCC3)cc2)C1 | x | -22% | 7% | -40% | 22µM*
COc1ccc(CC(=O)Nc2sc3c(c2C(=O)Nc2ccccc2)CCCCC3)cc1 | x | -21% | -26% | -26% | x
CCC(C(=O)Nc1ccc(C)c(Cl)c1)n1c(=O)c(-c2ccccc2NC(C)=O)nc2ccccc21 (stereo not given) | u | -17% | 13µM* | -9% | u
COC(=O)c1cc(OCc2cccc(Br)c2)cc(C(=O)OC)c1 | x | -17% | x | x | x
CSc1ccc(C(=O)C2CCCN(C(=O)c3ccsc3)C2)cc1 (stereo not given) | u | -26% | -28% | -28% | x
O=Cc1cccc(OCc2ccc(Cl)c(Cl)c2)c1 | x | 5% | x | x | x
Cc1cc(SCC(=O)c2ccc3c(c2)OCCO3)nc2ccccc12 | x | 16µM* | x | x | x
Cc1[nH]c(SC(C)C(=O)Nc2cccc(S(=O)(=O)N(C)C)c2)nc1Cc1ccccc1 (stereo not given) | x | 7% | x | x | x
N#Cc1ccccc1-n1cccc1 | x | 11% | x | x | x
FC(F)(F)c1cccc(CN2CCC(c3cc(-c4cccs4)n[nH]3)CC2)c1 | u | u | u | 20µM* | u
O=C(NC(=S)Nc1cccc(C(F)(F)F)c1)c1ccc2nonc2c1 | i | 35µM* | u | -26% | -26%
O=C(CN1CCOCC1)Nc1nc(-c2ccccc2)cs1 | i | 0% | 0% | 1% | 11%
COc1ccc(CNC(=O)CN(c2ccc(C(C)C)cc2)S(=O)(=O)c2c(C)nn(C)c2C)cc1 | x | -13% | -47% | -49% | x
CCCOc1ccc(C2NC(=S)NC(c3ccccc3)=C2C(=O)Nc2ccc(C)cc2)cc1OC (stereo not given) | i | 32µM* | 0% | 25% | 4%
COc1ccc(Oc2c(C(F)(F)F)oc3cc(OC(C)=O)ccc3c2=O)cc1 | x | -21% | x | x | x
SMILES | S2 tox | ALOX12 inh | TGFb inhibitor | HepG2 tox | ATXN2 expr inh
Oc1ccccc1Oc1ncc(Br)c(Cl)n1 | i | 32µM* | 3% | -1% | 4%
O=Cc1cccc(OCc2cn(CC(=O)c3ccc(O)cc3)nn2)c1 | i | u | 2% | 6% | 2%
N#CC1=C(N)SC(N)=C(C#N)C1c1cccc(O)c1 | i | 32µM* | 28% | 5% | 4%
CCN(CC)S(=O)(=O)c1cccc(C(=O)Nc2ccc(S(=O)(=O)NC3=NCCCCC3)cc2)c1 | i | 50µM* | -12% | 0% | -12%
O=C(Cc1ccccc1)Nc1sc2c(c1C(=O)Nc1ccccc1)CCCCC2 | i | u | u | -13% | 29%
CCOc1ccc(NC(=O)c2ccc(F)c(S(=O)(=O)N(CC)Cc3ccccc3)c2)cc1 | x | u | -2% | -28% | x
O=c1oc2ccccc2cc1-c1ccc(O)cc1 | i | -20% | 3% | -3% | 64%
CC[N+](C)(C)CCOC1CC2CCC1(C)C2(C)C (stereo not given) | x | 8% | x | x | x
